The panel holds about 83,000 compounds, 20% with a hit somewhere; the sample as a whole holds those more often.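 Percent growth is the endpoint: 0 to 100 indicates growth inhibition (40 means 60% inhibition), 0 means no net growth, and negative values indicate cell death.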 Calls of active or inactive are those of the source. How the source made its calls: active means growth percent below 10; inactive means the rest.
Key:
Assay in all cases: NCI-60 one-dose screen, 48 h (100 = growth as untreated, 0 = no growth, -100 = all killed)
Conditions in all cases: 10 µM unless noted
[1] = tested on: NCI-H23 lung
[2] = tested on: NCI-H226 lung
[3] = tested on: NCI-H322M lung
[4] = tested on: HOP-62 NSCLC
[5] = tested on: NCI-H460 lung
[6] = tested on: HOP-92 NSCLC
[7] = tested on: NCI-H522 lung
[8] = tested on: A549/ATCC NSCLC
[9] = tested on: 786-0 renal
[10] = tested on: COLO 205 colon

Measured: growth

N=C(N)c1ccc(-c2ccc(-c3ccc(-c4cccs4)s3)s2)cc1F
inactive: [1] 93.2% | [2] 95.7% | [3] 26% | [4] 100% | [5] 13% | [6] 94.8% | [7] 100% | [8] 15.1% | [9] 99.5% | [10] 101%

C=C(C)[C@@H]1CC[C@]2(C(=O)NCCCN)CC[C@]3(C)[C@H](CC[C@@H]4[C@@]5(C)CC[C@H](O)C(C)(C)[C@@H]5CC[C@]43C)[C@@H]12
active: [1] -8.47% [100 µM] | [3] -68.8% [100 µM] | [4] -26.8% [100 µM] | [5] -43.2% [100 µM] | [6] -55.5% [100 µM] | [7] -17% [100 µM] | [8] -4.7% [100 µM] | [9] -22.6% [100 µM] | [10] 7.82% [100 µM]
inactive: [2] 36.6% [100 µM]

Nc1ccc2c(c1)Cc1cc(NC(=O)C(F)(F)F)ccc1-2
inactive: [1] 95.9% | [2] 93.6% | [3] 95.5% | [4] 105% | [5] 97.8% | [6] 101% | [7] 90.3% | [8] 93.6% | [9] 108% | [10] 109%

COc1ccc2c(c1)C(C)Cc1c(Cl)ncnc1N2C (stereo not given)
active: [1] 7.68% | [2] -3.41% | [6] 6.91% | [7] -49.9% | [9] 7.84% | [10] -66%
inactive: [3] 36.1% | [4] 11.8% | [5] 16.6% | [8] 15%

O=C(N/N=C/c1c(Cl)cccc1Cl)c1cccc(Nc2ccnc(C(F)(F)F)c2)c1
inactive: [1] 89.7% | [2] 78.7% | [3] 108% | [4] 86.6% | [5] 82.1% | [6] 60.5% | [7] 87% | [8] 107% | [9] 81.9% | [10] 89.4%

CC(C)=CCC[C@](C)(O)[C@H]1CC[C@]2(C)[C@@H]1CC[C@@H]1[C@@]3(C)CC/C(=N/O)C(C)(C)[C@@H]3CC[C@]12C
inactive: [2] 11.3% [100 µM]
active: [1] -56.9% [100 µM] | [3] -1.07% [100 µM] | [4] -50.9% [100 µM] | [5] -7.45% [100 µM] | [6] -62% [100 µM] | [7] -28.9% [100 µM] | [8] -70.4% [100 µM] | [9] -21.1% [100 µM] | [10] -43.5% [100 µM]

N/C(=N\c1nc2ccccc2[nH]1)NC(=O)Cc1cccc2ccccc12
inactive: [1] 76.5% | [2] 88.7% | [3] 85.3% | [4] 108% | [5] 84.4% | [6] 64.6% | [7] 63.7% | [8] 69.7% | [9] 70.4% | [10] 90.6%

O=C(N=c1n(-c2ccccc2)nc2n1CCN2C1=NCCN1C(=O)c1ccc(Cl)cc1)c1ccc(Cl)cc1
inactive: [1] 75.9% | [2] 93.2% | [3] 86.9% | [4] 93.5% | [5] 60.6% | [6] 120% | [7] 64.2% | [8] 65.4% | [9] 83.1% | [10] 75.1%

Cc1ccc(S(=O)(=O)N/N=C2\CC3CCC2(C)C3(C)C)cc1 (stereo not given)
inactive: [1] 237% | [2] 96.9% | [3] 116% | [4] 103% | [5] 108% | [6] 95.6% | [7] 63.1% | [8] 81.8% | [9] 103% | [10] 113%

Cc1cc(-c2ccc(N=Nc3c(S(=O)(=O)O)cc4cc(S(=O)(=O)O)cc(N)c4c3O)c(C)c2)ccc1N=Nc1cc(S(=O)(=O)O)c2ccccc2c1O
inactive: [1] 92.2% | [2] 90% | [3] 86.5% | [4] 93.8% | [5] 107% | [6] 89.6% | [7] 101% | [8] 97.2% | [9] 104% | [10] 110%

CCN(CC)c1ccc2cc(NC(=O)OCCNC(=O)CCNC(=O)[C@H](CC(C)C)NC(=O)C(C)(C)NC(=O)C(C)(C)NC(=O)[C@H](CC(C)C)NC(=O)CCNC(=O)C(C)(C)NC(=O)[C@H](CC(C)C)NC(=O)CCNC(=O)[C@@](C)(CC)NC(=O)[C@H](C)NC(=O)CCNC(=O)C(C)(C)NC(=O)[C@H](C)NC(=O)[C@@H]3CCCN3C(=O)[C@@](C)(CC)NC(=O)[C@H](Cc3ccccc3)NC(=O)C3CCCN3C(=O)C(C)(C)NC(=O)C3CCCN3C(=O)C(C)(C)NC(C)=O)c(=O)oc2c1 (stereo not given in full)
active: [1] -85.9% | [2] -65.9% | [3] -80.3% | [4] -86.7% | [5] -76.9% | [6] -95.8% | [7] -82.3% | [8] -76% | [9] -94.8% | [10] -81.1%

Reference: PubChem BioAssay (NCI)
